Assay results: PubChem BioAssay (NCATS)
Inconclusive results are not listed. A number with no mark means an inactive call. Active and inactive are the calls of the source. Calls follow the shape of the dose curve; as a rule, active = well fitted inhibition curve with a large enough effect; inconclusive = small, poorly fitted or top-dose-only effect; inactive = no such curve, though single readings can be large or run the other way.

Assay: qHTS Screen of the MIPE 4.0 Collection Against Ewings Sarcoma (TC71) (AID 1259253); also: nearly all actives have a fitted effect of over 40% in size;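 as to viability (% of DMSO): 100% = DMSO-treated cells and 0% = medium-only wells without cells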
Details: TC71 Ewing sarcoma viability, CellTiter-Glo, 48 h; series mostly up to 45.8 µM; viability (% of DMSO): at the top concentration
Outline: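 CellTiter-Glo luminescence after 48 h compound exposure (titration) gave viability; percent activity used DMSO-treated cells as no inhibition and medium-only wells as full inhibition. Cells grown in RPMI/5% FBS, dosed 4 h post-seeding.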
Potency is read from the fitted curve at half-maximal effect.

Structure (SMILES)	Potency	viability (% of DMSO)
OC[C@H]1O[C@@H](Oc2ccc(O)cc2)[C@H](O)[C@@H](O)[C@H]1O	18.7 µM (active)	–
C[C@@H](O)[C@H]1C(=O)N2C(C(=O)OCOC(=O)C(C)(C)C)=C(SC3CN(C4=NCCS4)C3)[C@H](C)[C@H]12	–	91.6%
OC(c1cc(C(F)(F)F)nc2c(C(F)(F)F)cccc12)C1CCCCN1 (centres undefined)	20.9 µM (active)	–
COc1nccc(-c2c(-c3ccc(F)cc3)ncn2C2CCC(O)CC2)n1 (centres undefined)	14.8 µM (active)	–
O=C(O)CCNc1cc(N2CCc3ccccc3CC2)nc(-c2ccccn2)n1	26.4 µM (active)	–
C[C@@H](N)c1ccc(C(=O)Nc2ccnc3[nH]ccc23)cc1	16.6 µM (active)	–
CC[C@]1(O)C[C@H]2CN(CCC3=c4ccccc4=N[C]3[C@@](C(=O)OC)(c3cc4c(cc3OC)N(C)[C@H]3[C@@](O)(C(N)=O)[C@H](O)[C@]5(CC)C=CCN6CC[C@]43[C@@H]65)C2)C1	0.0264 µM (active)	–
CC(C)C[C@@H](C(=O)N[C@H](C(=O)OC1CCCC1)c1ccccc1)[C@H](O)C(=O)NO	18.7 µM (active)	–
CN1C(=O)C[C@H](C(=O)N[C@@H](Cc2cnc[nH]2)C(=O)N2CCC[C@@H]2C(N)=O)NC1=O	20.9 µM (active)	–
N#CC(c1ccnc(NCCc2cccnc2)n1)c1nc2ccccc2s1 (centres undefined)	16.6 µM (active)	–
CCCCC(C)(C)[C@H](O)C=C[C@H]1[C@H](O)CC(=O)[C@H]1CC=CCCCC(=O)O	18.7 µM (active)	–
COc1ccc2cc1Oc1ccc(cc1)C[C@H]1c3cc(c(OC)cc3CCN1C)Oc1c(OC)c(OC)cc3c1[C@H](C2)N(C)CC3	20.9 µM (active)	–
COC1CCC(C(=O)c2ccc3nc4c(cc3c2)CCCO4)CC1 (centres undefined)	16.6 µM (active)	–
COc1cc2c(cc1Cc1cccc(Cl)c1F)c(=O)c(C(=O)O)cn2[C@H](CO)C(C)C	20.9 µM (active)	–
O=C(c1ccc(C(=O)N2CCC(N3CCCC3)CC2)c(Nc2ccccc2)c1)N1CCC(N2CCCC2)CC1	7.43 µM (active)	–
c1ccc(-c2oc3ncnc(NC[C@@H]4CCCO4)c3c2-c2ccccc2)cc1	23.5 µM (active)	–
CCCCCCCCCCCCCCCC(=O)O[C@H]1[C@@H](O)[C@@H](O)[C@@H]([C@H](NC(=O)[C@@H]2C[C@@H](CCC)CN2C)[C@H](C)Cl)O[C@@H]1SC	13.2 µM (active)	–

Structure (SMILES)	Potency	viability (% of DMSO)
CN(C)CCN(Cc1ccc(Cl)cc1)c1ccccn1	20.9 µM (active)	–
CCCC1OC2C[C@@H]3[C@H]4CCC5=CC(=O)C=C[C@]5(C)[C@H]4C(O)C[C@]3(C)[C@]2(C(=O)CO)O1 (some centres undefined)	13.2 µM (active)	–
COc1ccc(Cn2ccc3ccc(C(=O)NO)cc32)cc1	13.2 µM (active)	–
COC(=O)N1CCN(Cc2cccc(NC(=O)Nc3ccc(C)nc3)c2F)CC1	8.33 µM (active)	–
O=C(Nc1ncc(SCCN2CCCC2)s1)[C@]1(c2ccc(S(=O)(=O)C3CC3)cc2)C[C@@H]1C1CCCCC1	23.5 µM (active)	–
COc1ccc(-c2ccc3ncc4c(c3c2)n(-c2ccc(N3CCNCC3)c(C(F)(F)F)c2)c(=O)n4C)cn1	0.0059 µM (active)	–
CC=C1C2C=C(C)CC1(N)c1ccc(=O)[nH]c1C2 (centres undefined)	23.5 µM (active)	–
O=C(CO)N1CCC(c2[nH]nc(-c3ccc(Cl)cc3)c2-c2ccncn2)CC1	–	117%
O=C(Nc1cccc(C(F)(F)F)c1)Nc1cc(S(=O)(=O)NC2CC2)ccc1-c1ccsc1	20.9 µM (active)	–
CCN1C[C@H](C)n2c(c(O)c3c(=O)n(Cc4ccc(F)c(Cl)c4)nc(C(=O)NC)c32)C1=O	–	113%
CC(C)=CCCC(C)=CCCC(C)=CCCC(C)=CCCC(C)=CCCC(C)=CCCC(C)=CCCC(C)=CCCC(C)=CCO	–	103%
CC[C@H](C=C[C@@H](C)[C@H]1CC[C@H]2[C@@H]3CC=C4C[C@@H](O)CC[C@]4(C)[C@@H]3CC[C@]12C)C(C)C	–	108% [at 23.2 µM]
CCNC(=O)Nc1ccc(Oc2ncnc(N)c2C=NOC)cc1Cl	–	137%
Cc1cnc(-c2cc(N3CCN(C(=O)CCS(C)(=O)=O)CC3)ncc2Cl)c(C)c1	–	108%
Cc1nc(NC(=O)N2CCC[C@@H]2C(N)=O)sc1-c1csc(C(C)(C)C)n1	6.62 µM (active)	–
O=S(=O)(NCCNCC=Cc1ccc(Br)cc1)c1cccc2cnccc12	2.64 µM (active)	–
c1cc(OCCN2CCCCC2)cc(-c2n[nH]c3ccc(-c4ncn[nH]4)cc23)c1	23.5 µM (active)	–
